Experimental data: PubChem BioAssay AID493034 (The Scripps Research Institute Molecular Screening Center, 2011)
Among all 2,400 compounds or so, about 2,200 (92%) were called active.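 Rule for the calls: active = mean inhibition over triplicate runs exceeds the cutoff derived for the earlier primary screen (cut at about 25% in these data); inactive = the rest.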 So high a share suggests a set chosen from earlier hits. The list shows a part of the results.

These molecules were tested against Platelet-activating factor acetylhydrolase IB subunit alpha2 (Homo sapiens) (UniProt P68402) (assay: inhibition of human PAFAH1B2 catalytic subunit – biochemical, fluorescence polarization, FP-rhodamine probe, triplicate, confirmation (AID 493034;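 note: 0% = enzyme with DMSO and 100% = wells lacking PAFAH1B2 protein; inhibitors lower polarization by leaving the probe unbound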)). Settings: recombinant PAFAH1B2, FP-rhodamine probe fluorescence polarization; at 3.39 µM; hits give high values.
Chain of Platelet-activating factor acetylhydrolase IB subunit alpha2 (Homo sapiens) (P68402 whole entry, looked up): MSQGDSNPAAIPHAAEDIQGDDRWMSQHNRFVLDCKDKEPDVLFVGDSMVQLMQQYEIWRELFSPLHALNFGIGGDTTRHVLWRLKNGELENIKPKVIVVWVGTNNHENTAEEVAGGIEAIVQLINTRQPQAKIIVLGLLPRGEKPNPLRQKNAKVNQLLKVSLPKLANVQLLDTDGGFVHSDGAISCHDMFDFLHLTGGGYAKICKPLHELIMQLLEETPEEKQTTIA

inhibition, inactive:
COc1ccccc1NC(=O)C(=O)NNS(=O)(=O)c1ccc2ccccc2c1 23.4%, Cn1nc(C(=O)NCCc2ccc(Cl)cc2)c2c1-c1ccccc1S(=O)(=O)C2 23.3%, CC(C)(C)[C@@H]1COC(=O)[C@H](Cc2ccc(F)cc2)C/C=C\C[C@@H](CC(=O)NCCO)C(=O)N1 17.5%, Cc1ccc([N+](=O)[O-])c(-c2n[nH]c(=S)n2-c2cccc(Cl)c2)c1 24%, Cc1noc(C)c1COc1ccccc1C(=O)NC(C)c1ccc(Cl)cc1 (centres undefined) 15.7%, Nc1n[nH]c2c1C1(CCCCC1)Cc1ccccc1-2 22%, Cc1ccc(CNC(=O)Nc2ccc(Cl)cc2)cc1 1.92%, Cc1cccc(OCC(=O)NCC(=O)N/N=C/c2cc(Br)cc(Br)c2O)c1 19.1%, O=C1C(c2ccccc2)NC(=S)N1C1CCCCC1 (centres undefined) 20.2%, O=C(CN1CCN(S(=O)(=O)c2ccc(Br)s2)CC1)NC1CCCCC1 22.8%, Cc1ccc(C(c2nnnn2Cc2ccccc2)N2CCN(Cc3ccccc3)CC2)cc1 (centres undefined) 16.6%

inhibition, active:
Cc1ccc(S(=O)(=O)N2[C@@H](c3ccc(C(C)(C)C)cc3)C(C(=O)O)=CC[C@H]2c2ccc(Cl)c(Cl)c2)cc1 58.5%, O=C(O)CCc1ccc(-c2ccc(Br)cc2)n1-c1ccc(O)cc1 31.6%, O=C(O)c1cc(NS(=O)(=O)c2ccc3ccccc3c2)ccc1O 35.9%, O=C(O)c1[nH]c2ccccc2c1C(c1ccccc1)c1c(C(=O)O)[nH]c2ccccc12 75.9%, O=C(NNS(=O)(=O)c1cccc(Cl)c1)c1cc(-c2ccc(F)cc2)nc2ccccc12 48.9%, Cc1c(C(=O)N2CCOCC2)cc(C(C)(C)C)n1-c1ccccc1 41%, CCc1ccc(C2CC(c3ccc(Cl)cc3)n3nc(N)nc3N2)cc1 (centres undefined) 30.1%, O=C(CCc1ccccc1)c1c(O)cc(O)cc1O 26.6%, O=C(Cc1ccc(Br)cc1)c1ccc(O)cc1O 70.8%, O=C(O)COc1ccc(Br)cc1C(c1c(C(=O)O)[nH]c2ccccc12)c1c(C(=O)O)[nH]c2ccccc12 46.4%, CC(C)(C)[C@H]1COC(=O)[C@@H](Cc2ccc(F)cc2)C/C=C\C[C@@H](CC(=O)N[C@@H](CO)Cc2ccccc2)C(=O)N1 32.7%, Cc1ccc(S(=O)(=O)N2CCN(C(=S)NCCc3ccccc3)CC2)cc1 34.8%, CCN(CC(=O)Nc1ccc(NC(C)=O)cc1)Cc1c(O)ccc2cc(Br)ccc12 59.1%
